According to PubChem BioAssay AID602381 (National Center for Advancing Translational Sciences (NCATS), 2012):

Molecular target: Pyruvate kinase PKLR (Homo sapiens) (UniProt P30613)
Test: qHTS for Activators of Human Muscle Isoform 2 Pyruvate Kinase (PK): Extended Characterization using Reticulocyte PK
Details: purified hPK-R, Kinase-Glo ATP luminescence, 1 h; series mostly up to 57.5 µM; activity change, positive = activation: at the top concentration; active = well fitted curve in the direction sought with a large enough effect; inactive = no such curve, though single readings can be large or run the other way
Source text: Human pyruvate kinase reticulocyte (hPK-R) enzyme was supplied as a highly purified (>95% pure) preparation from Structural Genomics Consortium in Toronto (Ontario, Canada) and assayed for its ability to generate ATP from ADP using phosphoenolpyruvate (PEP) as a substrate. ATP generation was detected in a coupled reaction by luciferase-mediated luminescence, an ATP-dependent process. Pyruvate kinase substrates, PEP and ADP, were present in the assay at Km and approximately 10-fold below Km respectively. The enzyme was assayed at an intermediate level of activity to screen for both inhibitors and activators. NIH Chemical Genomics Center [NCGC] NIH Molecular Libraries Probe Centers Network [MLPCN] MLPCN Grant: MH085679 Assay Submitter (PI): Matthew G. Vander Heiden, Harvard Medical School
Three uL of substrate mix (at r.t.) in assay buffer (50 mM Imidazole pH7.2, 50 mM KCl, 7 mM MgCl2, 0.01% Tween 20, 0.05% BSA) was dispensed into white solid bottom 1,536 well microtiter plates so that the final concentrations of substrates in the assay were 0.1 mM ADP and 0.5 mM PEP. 23 nL of compound were delivered by a pin tool and 1 uL of enzyme mix (final concentration of 0.1 nM) in assay buffer (4 degree Celsius) was added. Plates were incubated at room temperature for 1 hour. Two uL of detection mix (Kinase-Glo, Promega; at 4 degree Celsius protected from light) was added and luminescence read by a ViewLux (Perkin Elmer) at 1 second exposure/plate. Data were normalized to the uninhibited (row 31). Additionally, a no enzyme and 5-fold enzyme control was dispensed in row 32, split equally between the two conditions.

Pyruvate kinase PKLR (Homo sapiens), sequence (P30613 whole entry, looked up, canonical isoform): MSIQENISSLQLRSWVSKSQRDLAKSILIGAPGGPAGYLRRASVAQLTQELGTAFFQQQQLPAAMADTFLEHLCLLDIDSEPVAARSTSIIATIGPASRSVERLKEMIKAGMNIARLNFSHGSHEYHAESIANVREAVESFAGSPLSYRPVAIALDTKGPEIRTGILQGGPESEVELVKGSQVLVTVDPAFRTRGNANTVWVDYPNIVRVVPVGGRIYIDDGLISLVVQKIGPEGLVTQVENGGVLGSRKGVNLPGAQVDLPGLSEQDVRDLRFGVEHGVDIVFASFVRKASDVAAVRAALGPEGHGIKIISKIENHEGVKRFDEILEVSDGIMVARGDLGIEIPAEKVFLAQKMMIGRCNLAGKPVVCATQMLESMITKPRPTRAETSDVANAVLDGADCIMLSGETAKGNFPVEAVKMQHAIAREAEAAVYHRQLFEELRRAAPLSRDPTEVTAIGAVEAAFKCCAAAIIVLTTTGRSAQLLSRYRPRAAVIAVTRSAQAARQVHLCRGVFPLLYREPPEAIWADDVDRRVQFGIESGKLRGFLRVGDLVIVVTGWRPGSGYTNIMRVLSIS

Activity change, positive = activation, inactive:
Cc1cc2c(s1)c1cnn(Cc3cc(F)c(F)cc3F)c(=O)c1n2C 5.17%
Cc1cc2c(s1)c1cnn(Cc3c(Cl)ccc(C)c3F)c(=O)c1n2C -1.16%
Cc1cc2c(s1)c1cnn(Cc3cc(F)ccc3F)c(=O)c1n2C -18.9%
Cc1cc2c(s1)c1cnn(Cc3ccc(F)cc3F)c(=O)c1n2C -0.917%
COc1cccc(Cn2ncc3c4sc(S(C)=O)cc4n(C)c3c2=O)c1 (stereo not given) 11.7%
